Measurements from PubChem BioAssay.
Activity calls are given as the source filed them.

What was measured:
[1] = tested on: Plasmodium falciparum Sir2 (PF13_0152, Sir2A); test: pfSir2 binders on small-molecule microarrays, primary screen, biochemical, small-molecule microarray, 635 nm fluorescence (AID 1098); conditions: small-molecule microarray binding, fluorescence 635 nm; higher = more signal;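 also: score merges spot fluorescence intensity with its signal-to-noise ratio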
[2] = small-molecule microarray binders of probe aDKK1, primary screen, biochemical, biotinylated probe, 635/667 nm fluorescence (AID 1099); conditions: higher = more signal;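 also: score merges 667nm spot fluorescence with signal to noise across triplicate slides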
[3] = small-molecule microarray binders of probe aCHRDL2, primary screen, biochemical, biotinylated probe, 635/667 nm fluorescence (AID 1100); conditions: higher = more signal
[4] = splicing luciferase reporter signal modulators, primary screen, spliceosome inhibition project, cell-based, HEK293, splice +/- reporter (AID 1101); conditions: luminescence, 24 h, higher = more signal, called active from +8 up or from −8 down;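 also: HEK293 cells carrying a splicing-competent luciferase reporter gene; test concentration not given here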
[5] = target: Fibroblast growth factor 10 (Homo sapiens) (UniProt O15520); test: FGF10 binders on small-molecule microarrays, primary screen, biochemical, small-molecule microarray, 635 nm fluorescence (AID 1102); conditions: FGF10 binding, fluorescence 635 nm, higher = more signal
Fibroblast growth factor 10 (Homo sapiens), sequence (O15520 whole entry, looked up): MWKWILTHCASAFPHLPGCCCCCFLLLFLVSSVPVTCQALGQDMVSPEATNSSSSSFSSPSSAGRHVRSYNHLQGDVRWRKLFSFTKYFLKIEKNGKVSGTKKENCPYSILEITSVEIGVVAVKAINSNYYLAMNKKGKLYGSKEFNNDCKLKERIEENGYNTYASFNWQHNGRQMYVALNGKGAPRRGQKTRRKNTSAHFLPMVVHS

[6] = tested on: glycogen synthase kinase-3 (GSK3A per assay name; protocol says GSK3B); test: GSK3 binders on small-molecule microarrays, primary screen, biochemical, small-molecule microarray, 635 nm fluorescence, GSK3A (AID 1103); conditions: small-molecule microarray binding, fluorescence 635 nm; higher = more signal; also: the record names both GSK3A and GSK3B
[7] = target: Epidermal growth factor receptor (Homo sapiens) (UniProt P00533); test: EGFR binders on small-molecule microarrays, primary screen, biochemical, small-molecule microarray, 635 nm fluorescence (AID 1104); conditions: EGFR binding, higher = more signal;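 also: score merges 667 nm emission intensity with spot signal to noise over triplicate slides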
Epidermal growth factor receptor (Homo sapiens), sequence (P00533 whole entry, looked up): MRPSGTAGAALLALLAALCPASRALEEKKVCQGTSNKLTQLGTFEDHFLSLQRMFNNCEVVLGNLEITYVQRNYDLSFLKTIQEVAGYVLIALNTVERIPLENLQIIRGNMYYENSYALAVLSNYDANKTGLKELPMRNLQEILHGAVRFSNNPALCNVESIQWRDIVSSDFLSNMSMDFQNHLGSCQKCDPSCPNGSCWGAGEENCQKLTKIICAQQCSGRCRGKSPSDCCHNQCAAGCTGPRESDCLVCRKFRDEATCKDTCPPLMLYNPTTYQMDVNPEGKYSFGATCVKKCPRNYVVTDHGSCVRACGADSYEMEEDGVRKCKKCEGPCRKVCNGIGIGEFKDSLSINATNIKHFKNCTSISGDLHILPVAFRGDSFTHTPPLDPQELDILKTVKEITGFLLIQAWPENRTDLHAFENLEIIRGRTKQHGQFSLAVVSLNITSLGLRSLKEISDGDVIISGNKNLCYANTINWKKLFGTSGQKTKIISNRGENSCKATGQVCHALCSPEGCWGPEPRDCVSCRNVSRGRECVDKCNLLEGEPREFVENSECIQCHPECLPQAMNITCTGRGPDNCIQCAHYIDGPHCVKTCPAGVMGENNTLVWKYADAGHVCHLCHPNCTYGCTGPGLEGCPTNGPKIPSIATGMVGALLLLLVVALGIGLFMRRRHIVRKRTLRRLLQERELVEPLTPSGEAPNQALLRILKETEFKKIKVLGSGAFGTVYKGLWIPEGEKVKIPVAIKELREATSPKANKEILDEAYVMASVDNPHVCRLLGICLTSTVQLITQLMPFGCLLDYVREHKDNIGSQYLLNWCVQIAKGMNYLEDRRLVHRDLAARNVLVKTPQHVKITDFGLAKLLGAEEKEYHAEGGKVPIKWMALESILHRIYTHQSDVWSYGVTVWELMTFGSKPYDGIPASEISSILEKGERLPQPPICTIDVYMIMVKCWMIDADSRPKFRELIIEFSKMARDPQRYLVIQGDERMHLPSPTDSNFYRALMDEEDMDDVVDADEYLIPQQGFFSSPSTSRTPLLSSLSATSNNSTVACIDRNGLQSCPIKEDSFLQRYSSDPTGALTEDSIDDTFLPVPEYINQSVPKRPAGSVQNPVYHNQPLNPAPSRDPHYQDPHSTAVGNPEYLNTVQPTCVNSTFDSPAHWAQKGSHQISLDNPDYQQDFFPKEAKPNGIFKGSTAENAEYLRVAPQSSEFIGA

[8] = target: Follistatin-related protein 3 (Homo sapiens) (UniProt O95633); test: FSTL3 binders on small-molecule microarrays, primary screen, biochemical, small-molecule microarray, 635 nm fluorescence (AID 1105); conditions: FSTL3 binding, higher = more signal;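 also: score merges emission near 667 nm and signal to noise per printed spot across three slides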
Follistatin-related protein 3 (Homo sapiens), sequence (O95633 whole entry, looked up): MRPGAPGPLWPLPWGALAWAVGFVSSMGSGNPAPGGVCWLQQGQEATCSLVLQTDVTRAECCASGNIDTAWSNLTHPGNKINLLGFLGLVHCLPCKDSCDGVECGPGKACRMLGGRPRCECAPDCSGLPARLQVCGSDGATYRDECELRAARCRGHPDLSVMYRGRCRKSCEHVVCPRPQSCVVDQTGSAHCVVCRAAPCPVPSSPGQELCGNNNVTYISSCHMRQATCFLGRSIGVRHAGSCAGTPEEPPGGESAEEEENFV

[9] = target: Dickkopf-related protein 1 (Homo sapiens) (UniProt O94907); test: DKK1 binders on small-molecule microarrays, primary screen, biochemical, small-molecule microarray, 635 nm fluorescence scan (AID 1106); conditions: DKK1 binding, higher = more signal;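 also: score merges emission near 667 nm with signal to noise over three replicate slides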
Dickkopf-related protein 1 (Homo sapiens), sequence (O94907 whole entry, looked up): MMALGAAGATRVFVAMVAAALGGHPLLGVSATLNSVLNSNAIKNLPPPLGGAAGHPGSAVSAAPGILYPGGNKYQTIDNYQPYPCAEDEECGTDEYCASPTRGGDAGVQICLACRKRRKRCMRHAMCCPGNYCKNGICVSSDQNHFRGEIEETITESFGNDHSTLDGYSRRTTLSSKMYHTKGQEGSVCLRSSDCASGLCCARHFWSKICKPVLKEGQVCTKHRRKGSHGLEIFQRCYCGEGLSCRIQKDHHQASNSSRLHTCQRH

[10] = tested on: Inhibin beta A chain (activin A); test: INHBA (activin A) binders on microarrays, primary screen, biochemical, small-molecule microarray, 635 nm fluorescence scan (AID 1107); conditions: small-molecule microarray binding, higher = more signal;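 also: mouse activin A protein probed at 4.33 µg/mL on printed slides; score merges bound-protein fluorescence near 667 nm with spot signal-to-noise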
[11] = tested on: Human papillomavirus type 1a protein E7 (residues 44-93); test: HPV1a E7 fragment binders on microarrays, primary screen, biochemical, small-molecule microarray, residues 44-93, 635 nm fluorescence (AID 1108); conditions: small-molecule microarray binding, fluorescence 635 nm; higher = more signal;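 also: E7 fragment applied at 1 µg/mL in TBST for 1 h at 4 C; score combines spot fluorescence with its signal to noise ratio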
[12] = modulators of HCV replicon luciferase signal, primary screen, HCV replication inhibitor project, Huh7 cells, luciferase reporter (AID 1109); conditions: 48 h, higher = more signal;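 also: huh7 hepatoma cells harbouring a luciferase neomycin HCV replicon reporter; luciferase luminescence as measure of HCV replicon replication; test concentration not given here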
[13] = target: Left-right determination factor 2 (Homo sapiens) (UniProt O00292); test: LEFTY2 binders on small-molecule microarrays, primary screen, biochemical, small-molecule microarray, 635 nm fluorescence scan (AID 1110); conditions: LEFTY2 binding, higher = more signal
Left-right determination factor 2 (Homo sapiens), sequence (O00292 whole entry, looked up): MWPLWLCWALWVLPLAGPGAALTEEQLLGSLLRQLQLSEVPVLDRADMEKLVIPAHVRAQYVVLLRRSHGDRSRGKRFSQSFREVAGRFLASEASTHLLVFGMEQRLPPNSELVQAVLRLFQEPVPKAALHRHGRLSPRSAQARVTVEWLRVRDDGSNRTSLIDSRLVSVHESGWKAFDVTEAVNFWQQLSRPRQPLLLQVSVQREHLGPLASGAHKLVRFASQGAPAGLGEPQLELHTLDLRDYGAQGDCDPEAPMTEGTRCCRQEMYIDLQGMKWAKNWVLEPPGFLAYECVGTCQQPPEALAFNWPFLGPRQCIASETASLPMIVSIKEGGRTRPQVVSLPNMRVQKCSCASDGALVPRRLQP

[14] = target: Calmodulin-1 (Homo sapiens) (UniProt P0DP23); test: CALM1 binders on microarrays, EGTA buffer, profiling panel, biochemical, small-molecule microarray, Cy5-labelled CALM1 (AID 1111); conditions: Cy5-CALM1 binding fluorescence, higher = more signal;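 also: labelled calmodulin applied in Tris saline Tween buffer holding calcium plus EGTA and DTT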
[15] = target: Calmodulin-1 (Homo sapiens) (UniProt P0DP23); test: calcium-bound CALM1 binders on microarrays, profiling panel, artefact control for SMM control-protein annotation, biochemical, small-molecule microarray, Cy5-labelled CALM1, plus calcium (AID 1112); conditions: Cy5-CALM1 binding fluorescence, higher = more signal;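 also: score merges spot fluorescence with signal to noise from triplicate slides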
[16] = small-molecule microarray binders of probe aWnt5a, primary screen, biochemical, biotinylated probe, 635/667 nm fluorescence (AID 1113); conditions: higher = more signal;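 also: score merges 667 nm fluorescence intensity with signal-to-noise per printed feature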
[17] = small-molecule microarray binders of probe aShh, primary screen, biochemical, biotinylated probe, 635/667 nm fluorescence (AID 1114); conditions: higher = more signal;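 also: probe is biotin-labelled aShh protein from a stem cell growth factor screen; measures binding of labelled protein to compounds printed on the slide; score merges feature fluorescence at 667 nm with signal-to-noise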
[18] = small-molecule microarray binders of probe aNog, primary screen, biochemical, biotinylated probe, 635/667 nm fluorescence (AID 1115); conditions: higher = more signal;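 also: probe is biotinylated aNog protein used at 0.15 µg/mL for 1 h at 4 C; z-score combines 667 nm fluorescence of each spot with its signal to noise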
[19] = target: Torsin-1A-interacting protein 1 (Homo sapiens) (UniProt Q5JTV8); test: LAP1 binders from COS7 cell lysate, primary screen, small-molecule microarray, 635/667 nm fluorescence (AID 1116); conditions: COS7-hLAP1 lysate binding, 635 nm fluorescence, higher = more signal
Torsin-1A-interacting protein 1 (Homo sapiens), sequence (Q5JTV8 whole entry, looked up): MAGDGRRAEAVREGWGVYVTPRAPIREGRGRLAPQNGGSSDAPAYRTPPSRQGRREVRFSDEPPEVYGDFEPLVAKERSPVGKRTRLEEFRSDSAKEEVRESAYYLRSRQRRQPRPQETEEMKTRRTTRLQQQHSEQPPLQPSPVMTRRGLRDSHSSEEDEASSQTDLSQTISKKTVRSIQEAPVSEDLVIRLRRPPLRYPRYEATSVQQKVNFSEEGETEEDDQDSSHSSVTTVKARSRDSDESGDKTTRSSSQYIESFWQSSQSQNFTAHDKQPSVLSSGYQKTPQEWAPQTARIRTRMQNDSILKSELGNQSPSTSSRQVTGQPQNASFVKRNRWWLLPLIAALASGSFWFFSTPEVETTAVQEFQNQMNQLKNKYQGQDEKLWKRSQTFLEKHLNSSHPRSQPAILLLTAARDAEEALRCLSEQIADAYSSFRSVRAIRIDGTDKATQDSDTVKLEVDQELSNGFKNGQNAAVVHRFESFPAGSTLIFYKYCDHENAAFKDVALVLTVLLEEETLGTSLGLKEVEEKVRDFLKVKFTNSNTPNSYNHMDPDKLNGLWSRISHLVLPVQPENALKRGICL

[20] = target: Alpha-bungarotoxin (Bungarus multicinctus) (UniProt P60615); test: alpha-bungarotoxin binders on microarray, profiling panel, artefact control for SMM control protein annotation, biochemical, small-molecule microarray, Alexa647 label, 635/667 nm fluorescence (AID 1117); conditions: alpha-BTX-A647 binding fluorescence, higher = more signal
Alpha-bungarotoxin (Bungarus multicinctus), sequence (P60615 whole entry, looked up): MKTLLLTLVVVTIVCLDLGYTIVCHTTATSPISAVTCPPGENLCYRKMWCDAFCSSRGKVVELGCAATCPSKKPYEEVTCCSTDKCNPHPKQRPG

Row | SMILES | composite z-score [1] | composite z-score [2] | composite z-score [3] | z-score [4] | composite z-score [5] | composite z-score [6] | composite z-score [7] | composite z-score [8] | composite z-score [9] | composite z-score [10] | composite z-score [11] | z-score [12] | composite z-score [13] | composite z-score [14] | composite z-score [15] | composite z-score [16] | composite z-score [17] | composite z-score [18] | composite z-score [19] | composite z-score [20]
1 | CC(=O)c1ccc(C(O)C2C=CC3C(=O)N(c4ccccc4)C(=O)C3N2Nc2ccc(C#N)cc2)cc1 (stereo not given) | 0.45 | 0.204 | 0.764 | 0.744 (inactive) | -0.0433 | 0.582 | 0.262 | 0.133 | -0.594 | 0.443 | 0.909 | -0.0483 | 0.0172 | 1.11 | 0.586 | -0.172 | 0.149 | -0.409 | 0.142 | 1.33
2 | COC(=O)[C@@]1(Cc2ccccc2)[C@H]2c3cc(C(=O)N(C)C)n(CCc4ccc(O)c(OC)c4)c3C[C@H]2CN1C(=O)c1ccccc1 | 0.0108 | 1.32 | 0.379 | 0.905 (inactive) | 0.626 | 0.652 | 0.569 | 0.37 | 0.358 | -0.0861 | 0.351 | -0.261 | 0.38 | 0.89 | -0.136 | 0.583 | 1.49 | 0.974 | 0.279 | 0.19
3 | C=CCC(OC(C)=O)[C@@H]1[C@@H](N(Cc2ccc(-c3cccc(C(F)(F)F)c3)o2)C(=O)c2ccc(C)cc2)c2cc(OCCCO)ccc2N1C(=O)c1ccc2ccccc2c1 (stereo not given in full) | 0.178 | -0.149 | 0.155 | -0.619 (inactive) | 0.298 | -0.461 | -0.0161 | 0.443 | 0.217 | 1.01 | -0.191 | -0.471 | -0.0584 | -0.287 | -0.208 | 0.0433 | -0.221 | -0.347 | -0.048 | -0.0213
4 | COC(=O)c1ccc([C@H](NC(=O)c2ccco2)[C@]2(C)C[C@H]2C2CCCCC2)cc1 | -1.05 | 0.642 | 1.06 | 2.43 (inactive) | -0.32 | -1.22 | -0.808 | -1.03 | -1.09 | 0.447 | -0.0855 | -0.978 | -1.6 | 1.51 | 1.39 | -0.096 | 0.142 | 1.46 | -0.101 | 0.351
5 | C=CCOC(=O)[C@H]1[C@@H]2C(=O)O[C@@H](c3ccccc3)[C@@H](c3ccccc3)N2[C@@H](c2ccc(OCCOC(=O)[C@H]3C[C@H]4C(=O)N[C@@H](CC(C)C)C(=O)N4[C@H]3c3cccc(OCCO)c3)cc2)[C@]12C(=O)Nc1ccc(I)cc12 | 1.36 | -0.122 | 0.18 | 0.642 (inactive) | 1.33 | 1.31 | 1.21 | 0.919 | 0.963 | 0.535 | 1.31 | -1.51 | 1.08 | 0.621 | 0.0537 | -0.168 | -0.0769 | -0.141 | -0.302 | 0.473
6 | CC(CO)N1C(=O)[C@@H]2[C@H]3C(=O)OCC=C[C@H]3OC23C=CCN(C(C)(C)C)C(=O)[C@@H]13 (stereo not given in full) | 0.115 | -0.323 | 0.129 | 0.74 (inactive) | -0.0566 | -0.764 | -1.14 | -0.205 | -0.496 | -0.197 | -1.89 | -0.619 | -0.7 | -0.119 | -0.72 | 0.308 | -0.289 | -0.158 | -1.13 | 0.193
7 | O=C1C2C=CC(C(O)c3ccccc3)N(Nc3ccccc3F)C2C(=O)N1c1ccccc1 (stereo not given) | 0.797 | -0.168 | 0.24 | -0.245 (inactive) | 0.311 | -0.178 | 0.223 | 0.341 | 0.0646 | 0.626 | 0.188 | -0.384 | -0.0935 | 0.0824 | -0.537 | -0.15 | -0.0626 | -0.341 | 0.178 | 0.204
8 | COc1cc(OC)c(C(O)C2C=CC3C(=O)N(c4ccccc4)C(=O)C3N2Nc2ccccc2)cc1Br (stereo not given) | 1.53 | 0.184 | 0.612 | 0.528 (inactive) | 0.247 | 0.176 | -0.487 | 0.39 | -0.386 | 0.791 | 1.4 | -0.801 | -0.263 | 1.02 | 0.285 | -0.0346 | -0.138 | -0.0604 | 0.474 | 0.665
9 | C=CCC(OC(C)=O)[C@@H]1[C@@H](N(Cc2ccc(-c3ccccc3)cc2)C(=O)Cc2ccc(F)cc2)c2cc(OCCCO)ccc2N1C(=O)Cc1ccc(OC)cc1 (stereo not given in full) | -0.383 | -0.129 | 0.0545 | -0.599 (inactive) | -0.0269 | 0.0082 | -0.244 | 0.359 | -0.139 | 1.14 | -0.0218 | -0.71 | 0.0922 | 0.498 | -0.124 | -0.0478 | -0.343 | -0.394 | -0.002 | 0.215
10 | CC(C)(C)N1CC=CC23O[C@@H]4C=CCOC(=O)[C@@H]4[C@H]2C(=O)N(CCCCCCO)[C@@H]3C1=O (stereo not given in full) | 1.09 | -0.102 | 0.65 | 0.804 (inactive) | -1.59 | -0.708 | -1.04 | -1.34 | -1.34 | 0.294 | -1.38 | 0.397 | -0.84 | -0.243 | -0.123 | -0.206 | -0.291 | -0.357 | -0.252 | -0.348
11 | CCC(CC)C(O)C1C=CC2C(=O)N(c3ccccc3)C(=O)C2N1Nc1ccc(C(C)C)cc1 (stereo not given) | 1.23 | 0.789 | 0.948 | -0.0169 (inactive) | 0.663 | 1.17 | 0.0407 | 0.932 | -0.0563 | 0.916 | 1.28 | -0.652 | -0.0146 | 1.04 | 0.419 | -0.0643 | 0.698 | 0.967 | 1.23 | 1.27
